Hits are enriched below; roughly 19% of the tested compounds scored in any of these assays.
Pf growth 48h: P. falciparum growth inhibition at 48 hours (one generation) | P. falciparum luciferase growth in erythrocytes, 48 h | Potency, µM (top dose mostly 28.7 µM), for the others: at the top dose activity change, negative = inhibition, hits mostly inhibitors | 310,000 compounds, 5.9% hits | AID 504832; note: potency is the fitted concentration of half-maximal effect; % is set by controls: 0 for no effect and ±100 for the full control effect
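Luciferase-expressing parasites in RBCs, 2% Hct / 0.1% parasitemia final; RPMI 1640 + 0.5% Albumax; 37 C, 5% CO2, one generation; luminescence read-out, lower signal = inhibition.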
Pf growth 96h: inhibits malaria parasite growth, 96 h. Potency, µM (series often up to 28.7 µM), for the others: top-dose activity change, negative = inhibition, usual class: inhibitors. P. falciparum luciferase reporter growth, 96 h. 320,000 compounds, 6.9% hits; note: potency is the fitted concentration of half-maximal effect; % is set by controls: 0 for no effect and ±100 for the full control effect
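Compounds incubated with erythrocytes infected by luciferase-expressing P. falciparum (2% hematocrit, 0.05% parasitemia final) for 96 hours, 37 C in 5% CO2. Growth inhibition scored as decreased luciferase luminescence.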
CHX counter: counter-screen for Shiga toxin inhibitors: cycloheximide protein synthesis inhibition; cell reporter, cycloheximide protein synthesis inhibition counterscreen; 300,000 compounds, 12% hits; max response, %; in the data active = max response mostly above about 13%, no sharp cut-off; inactive = mostly below about 14%; note: read at 38.3 µM for the half of the compounds with a filed dose; 0% is about no effect
Shiga inhibitor: blocks Shiga toxin action in Vero cells | 290,000 compounds, 9.2% hits | Vero cells, Shiga toxin protein synthesis inhibition reporter | inhibition, % at 38.7 µM | AID 2315; in the data active = inhibition mostly above about 28%, no sharp cut-off; inactive = mostly below about 43%; note: 0% is about no effect
AMA1 RON2 block: disrupts binding of P. falciparum AMA1 to RON2; AlphaScreen AMA1-biotinylated RON2 peptide binding; Potency, µM (series often up to 58.2 µM), inactives show top-dose activity change, negative = inhibition, usual class: inhibitors; 360,000 compounds, 0.2% hits;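 note: potency is the fitted concentration of half-maximal effect; 0% = vehicle wells and -100% = peptide control; nearly all actives have a fitted effect of over 45% in size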
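AMA1 (3D7) with his tag at 25 nM final met compounds first, then biotinylated RON2 peptide at 25 nM; detection used donor plus acceptor beads, 10 µg/mL apiece, read by AlphaScreen after 30 min at room temperature.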
SARS PLpro yeast: SARS-CoV PLP inhibition in yeast. Potency, µM (titrated, usually from 32.9 µM), for the others: top-dose activity, positive = growth rescue, actives largely listed as activators. 330,000 compounds, 0.19% hits. S. cerevisiae expressing SARS-CoV PLpro, growth rescue. AID 485353; calls by dose curve; note: potency is the fitted concentration of half-maximal effect; 0% is about no effect; nearly all actives have a fitted effect of over 55% in size
* = called active by the depositor; ? = inconclusive; · = no result given; [ ] = remark or other dose. Unless noted, calls come from the whole dose curve; as a rule, active = well fitted curve in the direction sought with a large enough effect; inconclusive = small, poorly fitted or top-dose-only effect, or another doubt; inactive = no such curve, though single readings can be large; an effect the other way counts as inactive or inconclusive.

SMILES	Pf growth 48h	Pf growth 96h	CHX counter	Shiga inhibitor	AMA1 RON2 block	SARS PLpro yeast
CCCCCCOc1ccc(C(=N)N(CCCC)CCCC)c2ccccc12	12µM*	8.5µM*	·	·	·	·
COc1ccc(N=CC2=C(O)c3ccccc3C2=O)cc1	214%	·	24*	107*	16%	-8%
CCOc1ccccc1N(CC(=O)NCCc1ccccc1)C(=O)CCC(=O)Nc1ccccn1	-10%	?	-5	-20	39%	-3%
CN1CCN(c2ccc(NC(=O)CSc3ccccc3)cc2F)CC1	149%	133%	49*	61*	26%	3%
CN1C(=O)c2ccc(NC(=O)CSc3ccccc3)cc2C1=O	40%	20%	28*	32	3%	-2%
Cc1ccc(OC(=O)c2cccc(C(=O)Oc3ccc(C)cn3)n2)nc1	32%	29%	3	-10	·	-4%
O=C(CSc1ccccc1)Nc1ccncc1	20%	1%	12*	28	37%	2%
COc1ccc(O)c(CN2CCC(n3nccc3NC(=O)C3CCCC3)CC2)c1	13µM*	?	1	-22	8%	2%
Cc1cc(Cl)ccc1OCC(=O)N1C(C)CCCC1C (stereo not drawn)	14%	111%	20*	73*	-4%	-11%
CC(=O)Oc1ccc(NC(=O)CSc2ccccc2)cc1	46%	?	45*	51	2%	-5%
CSc1ccc(NC(=O)C2(C)CCN2C(=O)c2sccc2C)cc1 (stereo not drawn)	·	·	·	·	-20%	·
Cc1ccc(C(=O)Cn2c(-c3ccccc3)noc2=O)cc1	12%	-1%	-4	-5	-4%	1%
CN(C)[C@@H]1C(=O)C(C(N)=O)=C(O)[C@]2(O)C(=O)C3=C(O)c4c(O)ccc(Cl)c4[C@](C)(O)[C@H]3C[C@@H]12	-15%[12.8 µM]	?	·	·	·	·
Cc1ccc(-c2nc3ccccc3s2)cc1NC(=O)c1ccc2c(c1)OCO2	?	44%	6	24	-1%	-3%
COC(=O)C1=CNC=C(C(=O)OC)C1c1ccc(C(=O)OC)cc1	?	·	6	16	0%	-2%
Cc1ccn(CCC(=O)N2CCCC(CCC(=O)NCc3ccc(F)c(F)c3)C2)n1 (stereo not drawn)	-11%	12µM*	-2	7	2%	3%
O=C(CSc1ccc(F)cc1)Nc1ccc(C2SCCS2)cc1	108%	100%	35*	85*	-16%	0%
O=C(Nc1ccccc1O)c1ccc(NS(=O)(=O)c2cccc3cccnc23)cc1	2.3µM*	?	-2	25	65%	-2%
COc1ccc(N=Cc2oc3ccc4ccccc4c3c2O)cc1	160%	154%	50*	72*	-22%	-4%
COCCN(C(=O)COC(=O)c1cc(C)n(-c2ccccc2)c1C)c1c(N)n(Cc2ccccc2)c(=O)[nH]c1=O	?	?	·	·	12%	0%
CCOc1ccccc1NC(=O)Cn1c(=O)oc2cc(Cl)ccc21	-14%	16%	-2	-12	-3%	-2%
CC1CCCC(C)N1C(=O)COc1ccc([N+](=O)[O-])cc1Cl (stereo not drawn)	8%	-7%	18	19	3%	-1%
COc1ccc(-c2cccc(NC(=O)c3cccs3)c2)nn1	9.3µM*	7.4µM*	·	·	7%	3%
Cc1cccc(COCCN2CCN(S(=O)(=O)c3ccccc3)CCC2=O)c1	-8%	15µM*	-6	9	10%	2%
CCOC(=O)N1CCN(S(=O)(=O)N2CCCC(C(=O)NCc3cccc(OC)c3)C2)CC1 (stereo not drawn)	-18%	6.6µM*	-1	-2	-7%	2%
SMILES	Pf growth 48h	Pf growth 96h	CHX counter	Shiga inhibitor	AMA1 RON2 block	SARS PLpro yeast
CSc1ccc(CC(=O)N2CCC(n3nccc3NC(=O)C3CC3)CC2)cc1	66%	?	45*	75*	-12%	-1%
COC(=O)c1sc(NC(=O)CN2CCN(c3cccc(Cl)c3)CC2)c(C(=O)OC)c1C	·	·	·	·	26%	·
O=C(Nc1cccc2nsnc12)c1ccc2c(c1)OCO2	94%	51%	17	52*	13%	-6%
CC(C)(C)NC(=O)c1ccc(NC(=O)CSc2ccccc2)cc1	-19%	9%	15*	28	11%	-1%
CC(=O)C[C@H]1c2cc(C(F)(F)F)ccc2S(=O)(=O)N1c1ccc(N(C)C)cc1	·	·	·	·	-19%	·
Cc1nc2cc(N3CCN(C)CC3)c(NC(=O)Cc3ccccc3)cc2c(=O)n1Cc1ccccc1	10µM*	-7%	90*	55*	-4%	4%
O=C(Nc1cccc2nsnc12)c1ccc(F)cc1	36%	·	30*	50*	30%	-5%
CCOc1ccccc1CN1CCC(n2nccc2NC(=O)C2CCCC2)CC1	12µM*	-11%	-2	12	-3%	4%
O=C(NCc1ccccn1)c1cccs1	18%	13%	2	12	32%	2%
O=C(CN1C(=O)NC2(CCCc3ccccc32)C1=O)NCC(F)(F)F (stereo not drawn)	20%	12%	-1	-12	5%	-2%
COc1ccc(CC(=O)Nc2cc(S(=O)(=O)N3CCCC3)ccc2Cl)c(OC)c1	?	15µM*	·	·	-8%	-7%
CCc1nc2ccc(C(=O)NCCN3CCOCC3)cn2c1N(C)Cc1ccc(OC)cc1	·	·	·	·	-8%	·
CCOc1ccc(-c2cccc(NC(=O)c3cccs3)c2)nn1	5.2µM*	3.7µM*	·	·	19%	-7%
O=C(NCc1ccccn1)c1c(Cl)cccc1Cl	9%	72%	0	3	5%	4%
C[C@H]1CC[C@H]2C(=O)N3[C@H](c4ccccc4Br)[C@@H](C)CC[C@H]3C(=O)N2[C@@H]1c1ccccc1Br	?	5.2µM*	-2	-7	·	-29%
CCc1c2c(nc3ccc(OC)cc13)-c1nc3ccccc3c(=O)n1C2	·	·	21	45	·	·
CCC(C)(C)NC(=O)C(c1ccc(C)cc1)N(Cc1cccs1)C(=O)c1ccc2c(c1)OCCO2 (stereo not drawn)	?	12µM*	-2	-14	-19%	-7%
COc1ccc(S(=O)(=O)N2CCCCC2)cc1NC(=O)Cc1ccsc1	?	13µM*	·	·	9%	1%
Nc1ncnc2c1ncn2C1OCC(O)C1O (stereo not drawn)	·	·	·	·	12%	·
C=C1c2cccc(O)c2C(=O)C2C(=O)[C@]3(O)C(=O)C(C(N)=O)C(=O)[C@@H](N(C)C)[C@@H]3[C@@H](O)[C@H]12 (stereo partly drawn)	·	·	·	·	0.89µM*	17%
Cc1nc2cc(N3CCCCC3)c(NC(=O)c3ccncc3)cc2c(=O)n1Cc1ccc(Cl)cc1	·	?	-2	16	·	6%
Cc1c(C(=O)Nc2cccc(N(C)S(C)(=O)=O)c2)cccc1[N+](=O)[O-]	0%	-69%[5.75 µM]	11	-3	2%	-1%
Cn1cc(CN2CCC(n3nccc3NC(=O)c3ccccc3Cl)CC2)c2ccccc21	3.3µM*	?	13	10	-15%	-3%

High-throughput results deposited in PubChem BioAssay by National Center for Advancing Translational Sciences (NCATS).
